A number with no mark means an inactive call.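 How the source made its calls: active = AUC reduced over 20% with Padj below 0.05 in at least 2 of 3 replicates; inactive = otherwise.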

39 compounds from the supplement of paper PMC12669032 can be followed below.

One assay deals with Roseburia intestinalis. Nature of the assay: growth AUC relative to DMSO control (median of replicates) (fraction); higher = more growth (less inhibition), active = hit call of the paper. The conditions noted are these: 20 µM; 24 h. The procedure, abridged:
(§1)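 Gut bacterial monocultures were grown anaerobically at 37 °C in mGAM, starting at OD600 0.05, with 20 µM compound (1% DMSO) in round-bottom 96-well plates under pierced gas-permeable seals. OD600 was read hourly for 24 h. Area under the growth curve (minimum OD set to 0) was normalised to the plate median of DMSO controls, or to row and column medians on the industrial chemical plate. The value is the median of three biological replicates grown on separate days.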
`ClC1=C(Cl)C(Cl)(C2(Cl)C(Cl)=C(Cl)C(Cl)=C2Cl)C(Cl)=C1Cl`: the “growth AUC” value was 0.91.
Take `O=C1OCC2C1C1(Cl)C(Cl)=C(Cl)C2(Cl)C1(Cl)Cl` (stereo not drawn): the “growth AUC” value is 0.975.
The same measure, in the same setting: next, `CCOC(=O)C(Cl)Cc1cc(-n2nc(C)n(C(F)F)c2=O)c(F)cc1Cl` (stereo not drawn): 1.03.
Still for that read-out and setting: to `O=C1c2ccccc2C(=O)N1SC(Cl)(Cl)Cl` belongs 0.99.
The same measure, in the same setting: next, `CNC(=O)Oc1cc(C)cc(C(C)C)c1`: 1.06; `Cc1cc(OC(=O)N(C)C)nn1C(=O)N(C)C`: 1.06.
As to `Cc1cccc(C)c1N(Cn1cccn1)C(=O)CCl`, the “growth AUC” value is 0.935.
Same read-out and setting: next, `COP(=O)(OC)O/C(C)=C/C(=O)N(C)C`: 0.988.
The same measure, in the same setting: to `N#Cc1nn(-c2c(Cl)cc(C(F)(F)F)cc2Cl)c(N)c1SC(F)(F)F` belongs 0.558 (active).
As for `CCc1cccc(C)c1N(C(=O)CCl)C(C)COC` (stereo not drawn), the “growth AUC” value was 1.07.
`COC(=O)COc1ccc(Cl)cc1Cl`: the “growth AUC” value was 0.943.
Still for that read-out and setting: next, `CNC(=O)O/N=C(\SC)C(=O)N(C)C`: 0.997.
On the same count and under the same terms, to `O=C(O)C(F)(F)C(F)(F)C(F)(F)C(F)(F)C(F)(F)C(F)(F)C(F)(F)F` belongs 1; to `O=C(O)c1ccc(Cl)nc1`, 1.16.
The same measure, in the same setting: next, `CCOP(=S)(OCC)SCCS(=O)(=O)CC`: 0.971; `COCc1c(F)c(F)c(COC(=O)C2C(C=C(C)C)C2(C)C)c(F)c1F` (stereo not drawn): 1.
With `COP(=S)(OC)Oc1ccc(C#N)cc1`, the “growth AUC” value was 1.06.
On the same count and under the same terms, next, `CO/N=C(/C(=O)OC)c1ccccc1COc1ccccc1C`: 0.97.
Same read-out and setting: next, `O=NN(CCO)CCO`: 0.971; `COP1(=S)OCc2ccccc2O1` (stereo not drawn): 0.943; `Cc1cnc2c(C(=O)O)c(Cl)ccc2c1`: 0.937.

The subject of a further assay is Streptococcus salivarius. Described as above. The conditions noted are these: 20 µM; 24 h. The procedure, abridged:
as §1
Consider `O=C1C2CC=CCC2C(=O)N1SC(Cl)(Cl)Cl` (stereo not drawn), for which the “growth AUC” value is 1.05.
Same read-out and setting: to `CCOc1cc(C(C)(C)C)ccc1C1COC(c2c(F)cccc2F)=N1` (stereo not drawn) belongs 1.02; to `O=C(O)CCCOc1ccc(Cl)cc1Cl`, 0.969; to `Oc1ccc(C(c2ccc(O)cc2)(C(F)(F)F)C(F)(F)F)cc1`, 0.85.
On the same count and under the same terms, next, `CCNc1nc(NC(C)C)nc(SC)n1`: 0.973; `CCC(C)(c1ccc(O)cc1)c1ccc(O)cc1`: 0.96.
The same measure, in the same setting: to `CCOCN(C(=O)CCl)c1c(C)cccc1CC` belongs 1.
As for `Cc1[nH]c(=O)n(C(C)(C)C)c(=O)c1Cl`, the “growth AUC” value is 1.02.
Same read-out and setting: to `N#Cc1nn(-c2c(Cl)cc(C(F)(F)F)cc2Cl)c(N)c1C(F)(F)F` belongs 0.539 (active); to `CNC(=O)Oc1ccccc1C(C)C`, 1.04; to `CCOP(=S)(OCC)SCSc1ccc(Cl)cc1`, 1.03.
Regarding `Clc1c(Cl)c(Cl)c(Cl)c(Cl)c1Cl`, the “growth AUC” value is 0.999.
For `CCOP(=S)(OCC)Oc1cc(C)nc(C(C)C)n1`, the “growth AUC” value was 1.03.
As to `CCC(C)c1ccccc1OC(=O)NC` (stereo not drawn), the “growth AUC” value is 1.04.
The same measure, in the same setting: next, `CC(C)(C)c1ccc(CCOc2ncnc3ccccc23)cc1`: 0.975; `CN(C)C(CSS(=O)(=O)c1ccccc1)CSS(=O)(=O)c1ccccc1`: 0.973; `CCOP(=S)(OCC)SCS(=O)(=O)CC`: 1.01.
Still for that read-out and setting: to `COP(=S)(NC(C)C)Oc1ccccc1C(=O)OC(C)C` (stereo not drawn) belongs 0.977.
Regarding `ClC1=C(Cl)C(Cl)(C2(Cl)C(Cl)=C(Cl)C(Cl)=C2Cl)C(Cl)=C1Cl`, the “growth AUC” value is 0.962.
The same measure, in the same setting: to `O=C1OCC2C1C1(Cl)C(Cl)=C(Cl)C2(Cl)C1(Cl)Cl` (stereo not drawn) belongs 0.986; to `CCOC(=O)C(Cl)Cc1cc(-n2nc(C)n(C(F)F)c2=O)c(F)cc1Cl` (stereo not drawn), 1.03; to `O=C1c2ccccc2C(=O)N1SC(Cl)(Cl)Cl`, 1.01.
Same read-out and setting: next, `CNC(=O)Oc1cc(C)cc(C(C)C)c1`: 0.935; `Cc1cc(OC(=O)N(C)C)nn1C(=O)N(C)C`: 0.971.
Still for that read-out and setting: next, `Cc1cccc(C)c1N(Cn1cccn1)C(=O)CCl`: 0.999; `COP(=O)(OC)O/C(C)=C/C(=O)N(C)C`: 0.984.
For `N#Cc1nn(-c2c(Cl)cc(C(F)(F)F)cc2Cl)c(N)c1SC(F)(F)F`, the “growth AUC” value was 0.75 (active).
